High-throughput results deposited in PubChem BioAssay by National Center for Advancing Translational Sciences (NCATS).
This is a sample that favours compounds with a hit; in the whole collection about 15% have one here.
Sm TGR block: blocks Schistosoma mansoni thioredoxin glutathione reductase | Q962Y6 | purified TGR, DTNB reduction, TNB absorbance 405 nm | Potency, µM (series often up to 114 µM), inactives show at the top dose activity change, negative = inhibition, hits mostly inhibitors | actives 3% (n = 360,000) | AID 485364; further: potency means the concentration at half of the fitted maximal effect; on the % scale 0 is the no-effect control and ±100 the full control effect; nearly all actives have a fitted effect of over 60% in size
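TGR 20 nM + NADPH 100 uM (dispensed conc.), cpd preinc 15 min RT; start with NADPH (500 uM addition) then DTNB (15 mM addition). Kinetic TNB absorbance, 405 nm filter. Four-parameter Hill fit across titration.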
HCMV antiviral: inhibitors of human cytomegalovirus; activity change, negative = inhibition, % at 57.5 µM; actives 4.5% (n = 410,000); HFF cells, HCMV-luciferase reporter, 72 h; hits give low values; in the data active means activity change below about -60%; inconclusive means no clear call, values can overlap the other calls; inactive means above about -39%; further: on the % scale 0 is the no-effect control and ±100 the full control effect
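Cell-based, HFFs, 1000 cells/well, 16 h 37C; cpds in DMSO + HCMV-luc, MOI 1 PFU/cell; 72 h 37C; OneGlo luminescence after 5 min RT; norm. to buffer vs Salinomycin 10uM.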
HCV inh: inhibitors of hepatitis C virus infection; Huh7.5.1 HCVcc-Cre infection, luciferase reporter, 44 h; Potency, µM (series often up to 41.8 µM), inactives show at the top dose activity change, negative = inhibition, usual class: inhibitors; actives 3.4% (n = 340,000); further: potency means the concentration at half of the fitted maximal effect; on the % scale 0 is the no-effect control and ±100 the full control effect
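A cell-based infection assay in which seeded cells (1,000 per well) receive test compound after 4 h, are inoculated with HCVcc-Cre at approximately 0.5 moi, and are incubated 44 h before luminescence detection.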
Pf growth 96h: P. falciparum growth inhibition at 96 hour, primary screen for plastid delayed-death inhibitors. Potency, µM (doses to about 28.7 µM), for inactives: at the highest dose activity change, negative = inhibition, most hits filed as inhibitors. actives 6.9% (n = 320,000). P. falciparum luciferase reporter growth, 96 h; further: potency means the concentration at half of the fitted maximal effect; on the % scale 0 is the no-effect control and ±100 the full control effect
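P. falciparum expressing integrated firefly luciferase grown in erythrocytes (2% hematocrit, 0.05% parasitemia final) with compounds for 96 hours at 37 C, 5% CO2. Growth inhibition read as loss of luminescence after adding luciferase detection reagent.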
SARS PLP yeast: inhibitors of SARS-CoV papain-like protease in yeast. S. cerevisiae expressing SARS-CoV PLpro, growth rescue. Potency, µM (titrated, usually from 32.9 µM), without a hit: at the top dose activity, positive = growth rescue, usual class: activators. actives 0.19% (n = 330,000); calls by dose curve; further: potency means the concentration at half of the fitted maximal effect; 0% is about no effect; nearly all actives have a fitted effect of over 55% in size
Pf growth 48h: inhibits P. falciparum growth in the first generation, 48 h. actives 5.9% (n = 310,000). Potency, µM (doses to about 28.7 µM), without a hit: at the highest dose activity change, negative = inhibition, most hits filed as inhibitors. P. falciparum luciferase growth in erythrocytes, 48 h; further: potency means the concentration at half of the fitted maximal effect; on the % scale 0 is the no-effect control and ±100 the full control effect
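Luciferase-expressing parasites in RBCs, 2% Hct / 0.1% parasitemia final; RPMI 1640 + 0.5% Albumax; 37 C, 5% CO2, one generation; luminescence read-out, lower signal = inhibition.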
* = called active by the depositor. Unless noted, the call rests on the fitted dose curve; in most records, active means well fitted curve in the direction sought with a large enough effect; inconclusive means small, poorly fitted or top-dose-only effect, or another doubt; inactive means no such curve, though single readings can be large; an effect the other way counts as inactive or inconclusive.

How did CC(C)c1ccc(Nc2cc3[nH]c(-c4cccc(F)c4)cc3cn2)cc1 do in these assays?
HCMV antiviral: -5

What do the screens show for `O=C(/C=C/c1ccco1)OCC(=O)c1ccc(OC(F)F)cc1`?
Sm TGR block: 22µM*; HCMV antiviral: -34; HCV inh: 13%; Pf growth 96h: 94%; SARS PLP yeast: -1%; Pf growth 48h: 23%

Results for COc1cc(/C=C/C(=O)OCC(=O)c2ccc(OC(F)F)cc2)ccc1O ?
HCMV antiviral: -37; HCV inh: 10µM*; SARS PLP yeast: -38%

How did Cc1nn(C)c(C)c1NC(=O)CCl do in these assays?
HCMV antiviral: -70*; HCV inh: 6%; Pf growth 96h: 13%; SARS PLP yeast: 0%; Pf growth 48h: inconclusive

How did CSc1ccccc1OCc1cc(C(=O)N(C)Cc2ccncn2)no1 do in these assays?
Sm TGR block: 2%; HCMV antiviral: 52; HCV inh: 9%; Pf growth 96h: 0%; SARS PLP yeast: 2%; Pf growth 48h: 6%

Results for CC1CCCCC1NC(=O)c1ccc(CSc2nc3ccncc3[nH]2)cc1 (configuration not stated) ?
Sm TGR block: 0%; HCMV antiviral: -22; HCV inh: inconclusive; Pf growth 96h: 5.2µM*; SARS PLP yeast: -17%; Pf growth 48h: inconclusive

Results for COc1cc(C)c(CN2CCN(CC(=O)Nc3ccccc3C(=O)NC3CC3)CC2)cc1OC ?
Sm TGR block: -18%; HCMV antiviral: -26; HCV inh: 1%; Pf growth 96h: inconclusive; SARS PLP yeast: -6%; Pf growth 48h: inconclusive

Results for Cc1cc(C(=O)Nc2cccc(C)c2C)c2ccccc2n1 ?
Sm TGR block: 6%; HCMV antiviral: inconclusive; HCV inh: -5%; Pf growth 96h: 50%; SARS PLP yeast: 1%; Pf growth 48h: 94%

Results for N=c1oc2cc(O)ccc2cc1C(=O)Nc1ccccn1 ?
Sm TGR block: -10%; Pf growth 96h: -2%; SARS PLP yeast: 0%; Pf growth 48h: 12%

Results for O=C(NCCCN1CCOCC1)c1onc(CSc2ccc(F)c(F)c2)c1C(=O)NCCCN1CCOCC1 ?
HCMV antiviral: -32; HCV inh: -28%

How did Cc1ccc(N=Nc2c(C)[nH]n(C(N)=S)c2=O)cc1 do in these assays?
Sm TGR block: -2%; HCMV antiviral: 22; HCV inh: 2.8µM*; Pf growth 96h: inconclusive; SARS PLP yeast: -2%; Pf growth 48h: inconclusive

How did COCCn1c(SCC(=O)NCc2ccc3c(c2)OCO3)nc2ccccc2c1=O do in these assays?
Sm TGR block: 0%; HCMV antiviral: 13; HCV inh: -11%; Pf growth 96h: 4%; SARS PLP yeast: 1%; Pf growth 48h: -11%

What do the screens show for `COC(=O)c1sc2nc3c(c(-c4cccs4)c2c1N)CCCC3`?
Sm TGR block: -19%; HCMV antiviral: inconclusive; HCV inh: inconclusive; Pf growth 96h: 2%; SARS PLP yeast: 1%; Pf growth 48h: 27%

Results for Cn1c(CCN2CCCCC2)nc2cc(NC(=O)COc3ccccc3)ccc21 ?
Sm TGR block: -26%; HCMV antiviral: -73*; HCV inh: -5%; Pf growth 96h: -4%; SARS PLP yeast: 3%; Pf growth 48h: inconclusive

How did Cc1cc(-c2ccc(N=Nc3c(S(=O)(=O)O)cc4cc(S(=O)(=O)O)cc(N)c4c3O)c(C)c2)ccc1N=Nc1c(S(=O)(=O)O)cc2cc(S(=O)(=O)O)cc(N)c2c1O do in these assays?
Sm TGR block: -9%; HCV inh: inconclusive; Pf growth 96h: 9.5µM*; SARS PLP yeast: 1%; Pf growth 48h: 6.6µM*

How did CC(NC(=O)c1ccc(Cl)c(S(=O)(=O)N2CCCCCC2)c1)c1cccnc1 (configuration not stated) do in these assays?
Sm TGR block: -9%; HCMV antiviral: inconclusive; HCV inh: 13µM*; Pf growth 96h: inconclusive; SARS PLP yeast: -9%; Pf growth 48h: 12µM*
